The text below walks through data of PubChem BioAssay AID493014 (National Center for Advancing Translational Sciences (NCATS), 2011).

Screen size: about 340,000 compounds; about 170 (0.05%) were called active. Where a call stands in place of a potency, no number is given. Another 26% or so got no clear call; they are omitted. The call rests on the fitted dose curve; in most records, active means well fitted inhibition curve with a large enough effect in the signal ratio, with a control signal flat (not every such curve was filed as active); inconclusive means small, poorly fitted or top-dose-only effect, or effect the other way, or a change in a side signal; inactive means flat fitted curve, though single readings scatter; the % refers to the signal ratio. The full list was thinned out, with actives kept by preference.
Potency means the concentration at half of the fitted maximal effect.

A short description of this assay: qHTS Assay to Find Inhibitors of Chronic Active B-Cell Receptor Signaling. The settings on record: ABC-DLBCL IkBa-CBG/CBR reporter, luminescence ratio, 4 h; series mostly up to 46.1 µM. From the text: NIH Molecular Libraries Probe Production Network [MLPCN] NIH Chemical Genomics Center [NCGC] MLPCN Grant: 1 R03 DA031086-01A1 PI Name: Dr. R. Eric Davis NCGC Assay Overview: Diffuse large B-cell lymphoma (DLBCL) is the most common category of non-Hodgkin lymphoma, with ~20,000 new cases per year in the United States. DLBCL should be regarded as a collection of different neoplasms. Microarray gene expression analysis has defined two principal types of DLBCL, named for their similarity to normal B cell stages or activation states: a germinal center B-cell (GCB) type, and an activated B-cell (ABC) type. In ABC-DLBCL, a constitutive high-level activity of the NF-kappaB family of transcription factors has been observed (1) and NF-kappaB target genes are more highly expressed in ABC primary tumors than in GCB tumors. Functional studies have shown a constitutive high-level activity of the IkappaB (inhibitor of kappa-B) kinase (IKK) complex. […] Further analysis of DLBCL primary tumors for NF-kappaB target gene expression imply that although CARD11 is required for constitutive IKK activity in all ABC-DLBCL lines, mutations in CARD11 may be the root cause of IKK activation only in lines or tumors with such mutations. In other words, CARD11 mutations may explain NF-kappaB activation in only 10% of ABC-DLBCL cases. […] This process has been termed 'chronic active BCR signaling' (CABS). The goal of this screen is to find small-molecule inhibitors of the CABS pathway found in ABC-DLBCL lines using a cell-based assay that measures IkappaBalpa stability, which has already been extensively validated in the OCI-Ly3 line (PubChem AID:445; REF: 4). […] The assay uses green (CBG68) and red (CBR) emitting beetle luciferases [Chroma-GloTM developed by Promega Corp.] where the green luciferase is fused to IkappaBalpha and the red luciferase is present in its native state. Both luciferase genes are stably present in the TMD8 human ABC DLBCL cell line, but their expression is under the control of tetracycline-inducible promoters. Following the addition of doxycycline to induce expression of the luciferases, the green luminescence in control cultures rises only slowly because the CBG fusion partner IkappaBalpha is targeted by IKK activity for rapid degradation. In contrast, green luminescence rises rapidly in the presence of proteasome inhibitors or IKK inhibitors. The rise in red luminescence of CBR is not affected by proteasome or IKK inhibitors, and serves as normalization for cell number and nonspecific effects. Compounds were screened as a concentration-titration series that ranged from 46 uM to 3 nM.
NCGC Assay Protocol Summary: Cells were seeded in 1536-well plates at 5000 cells/4uL in IMDM medium containing 0.5% FBS, w/o phenol red, 1% penicillin/streptomycin. Then, 23 nL of compounds or DMSO were delivered to each well using a pin tool. One uL 20ng/ml doxycycline was then dispensed into white solid 1536-well plates and the plates were incubated at 37C/5% C02 in a cell incubator for 4 hrs. Then 4 uL luminescent substrate mix (in-house prepared: 150 mM Tris-Cl, pH 7.6, 3 mM MgCl2, 1% Triton X-100, 5 mM DTT, 0.2 mM CoA, 0.15 mM ATP, 5 mM D-luciferin, final concentrations) was added to each well. The plate was incubated at r.t. for 10-15 min. The plates were measured on a ViewLux plate reader for green luminescence (540/20 nm filter) and red luminescence (618/8 nm filter). The green and red luminescent signals were corrected for red and green luminescence filter overlap using previously determined filter calibration constants (determined using the procedure outlined in the Promega Technical Manual; REF 4). The %Activity was determined from the ratio of corrected green/red luminescent values. MG132 were used as control. […] Red luminescent %Activity was normalized to the difference between red luminesence in basal cells (0%Activity) and zero luminescence (-100% Activity). […]
(In general: qHTS replaces the single test concentration by a dilution series.)
For the molecule `CCCCN(CC(=O)Nc1cccc(S(=O)(=O)N2CCCC2)c1)Cc1nc2ccccc2c(=O)[nH]1`, the Potency result was “inactive”.

For `COc1ccc(N2CCN(C(=O)COC(=O)c3cccc(S(=O)(=O)Nc4ccccc4OC)c3)CC2)cc1`, the Potency result is “inactive”.

In the case of `CC(=O)Nc1ccc(S(=O)(=O)NCCC(=O)N2CCN(c3ccccc3Cl)CC2)cc1`, the Potency entry was “inactive”.

In the case of `CCC(CC)COC(=O)C1=C(C)NC(=O)NC1c1ccc([N+](=O)[O-])cc1` (configuration not stated), the Potency result was “inactive”.

Regarding `COc1ccc(/C=N/Nc2cc(N3CCOCC3)nc(C)n2)c(OC)c1`, the Potency entry is “inactive”.

Take `COc1ccc(C2CC(=O)Nc3cc(C)c(C)cc32)c(OC)c1OC` (configuration not stated): the Potency entry is “inactive”.

In the case of `CC(=O)Nc1ccc(SC[C@H](Cc2ccccc2)N2CC[C@@H](C)CCC2=O)cc1`, the Potency entry is “inactive”.

Consider `COc1cccc(N2CCN(CC(=O)Nc3ccnn3C3CCCC3)CC2)c1`, for which the Potency result is “inactive”.

Turning to `CCCCCCSc1ccc([C@@H]2[C@@H]3C(=O)N(CC)C(=O)[C@@H]3[C@]3(C(=O)OC)CCCCN23)cc1OC`, the Potency result is “inactive”.

In the case of `CC1Sc2ccc(C(=O)NCc3ccccc3Cl)cc2NC1=O` (configuration not stated), the Potency entry was “inactive”.

As to `CCN(CC)S(=O)(=O)c1ccc(N2CCOCC2)c(NC(=O)C(C)Oc2ccc(F)cc2)c1` (configuration not stated), the Potency entry is “inactive”.

As to `C#CCOCCOCCOCCNc1nc(N2CCN(C(=O)[C@H](CO)n3cc([C@@H](N)C(C)C)nn3)CC2)nc(N2CCN(C(=O)[C@H](CCC(=O)O)n3cc([C@@H](N)[C@H](C)CC)nn3)CC2)n1`, the Potency entry is “inactive”.

`CC(C)(C)OC(=O)C[C@@H]1C/C=C\C[C@@H](CC(=O)N(CCO)Cc2ccccc2)C(=O)N[C@H](Cc2ccccc2)COC1=O`: the Potency result is “inactive”.

Consider `C=CC[C@@H](CC(=O)N[C@H](CO)Cc1ccccc1)C(=O)N[C@H](C)COC(=O)[C@@H](CC=C)Cc1ccc(F)cc1`, for which the Potency result is “inactive”.

With `COc1cc(OC)cc(-c2c(-c3ccc(F)cc3)c3cc(-c4ccc5cc[nH]c5c4)ccc3n2C)c1`, the Potency entry was “inactive”.

In the case of `COC(=O)c1cc(C(=O)NC(C)C2CC3CCC2C3)cc([N+](=O)[O-])c1` (configuration not stated), the Potency entry was “inactive”.

In the case of `Cc1ccc(N2CC(C(=O)N3CCC4(CC3)CC(=O)c3ccccc3O4)CC2=O)cc1C` (configuration not stated), the Potency entry was “inactive”.

Regarding `Cc1cccc(N(Cc2ccccc2)C(=O)c2cc(S(=O)(=O)N3CCOCC3)ccc2F)c1`, the Potency result is “inactive”.

Take `COc1ccc(C(CNC(=O)c2ccc(NS(=O)(=O)c3ccc(F)c(C)c3)cc2)N(C)C)cc1` (configuration not stated): the Potency result was “inactive”.

For `C[C@H]1COC(=O)[C@H](CC(=O)OC(C)(C)C)C/C=C\C[C@@H](CC(=O)N[C@H](CO)Cc2ccccc2)C(=O)N1`, the Potency entry is “inactive”.

For `Cc1ccc(CNC(=O)Cn2cnc3c(NCc4ccccc4)ncnc32)o1`, the Potency result is “inactive”.

As for `COC(=O)[C@]1(C)N[C@H](c2ccc(-c3ccc(Cl)c(Cl)c3)cc2)[C@@H]2C(=O)N(C)C(=O)[C@@H]21`, the Potency result was “inactive”.

On to `COC(=O)[C@]1(CC(C)C)N[C@H](c2ccc(SC3CCCCC3)cc2)[C@@H]2C(=O)N(C)C(=O)[C@@H]21`, for which the Potency entry was “inactive”.

With `COc1cc(C(c2c(NC(=O)c3ccco3)sc(C)c2C)N2CCOCC2)cc(OC)c1OC` (configuration not stated), the Potency entry was “inactive”.

For `Cc1ccc(NS(=O)(=O)c2ccc(C(C)C)cc2)cc1S(=O)(=O)N1CCOCC1`, the Potency result was “inactive”.

Regarding `COc1ccccc1-c1sc2ccccc2c1C#CC1(O)CCCCC1`, the Potency result was “inactive”.

Turning to `O=C(CN(Cc1ccc(Br)cc1)S(=O)(=O)c1ccccc1)NCc1ccncc1`, the Potency result is “inactive”.

Turning to `COc1ccc(-c2noc(CCC(=O)N3CCN(c4cccc(C)c4)CC3)n2)cc1`, the Potency result was “inactive”.

With `COC(=O)[C@H](Cc1ccccc1)NC(=O)Nc1ccc(OC)cc1`, the Potency entry is “inactive”.

Turning to `O=S(=O)(NCCCCCCNS(=O)(=O)c1c(F)cccc1F)c1ccc2c(c1)OCCO2`, the Potency result was “inactive”.

As for `O=C(COC(=O)COc1cccc(F)c1)NCC1CCCCC1`, the Potency entry was “inactive”.

`CCN(CC)S(=O)(=O)c1ccc(CNC(=O)CN2C(=O)NC3(CCc4ccccc43)C2=O)cc1` (configuration not stated): the Potency entry was “inactive”.

As to `CC(C)n1ncc2c(C(=O)Nc3ccc(CC#N)cc3)cc(C3CC3)nc21`, the Potency entry is “inactive”.

In the case of `COc1cc(C#Cc2ccc3cc(CCCO)oc(=O)c3c2)cc(OC)c1`, the Potency is 14.6 µM (active).

As to `COC1=C(N2CCOCC2)C(=O)c2ccccc2C1=O`, the Potency result was “inactive”.

Consider `Nc1ccc(Nc2cc(O)c3ncccc3c2)cc1`, for which the Potency entry was “inactive”.

Consider `COC(=O)[C@]1(Cc2ccccc2)N[C@H](CN(C)S(=O)(=O)c2ccc(OC(F)(F)F)cc2)[C@@H]2C(=O)N(C)C(=O)[C@@H]21`, for which the Potency result is “inactive”.

`COc1cc(OC)cc(C(=O)N[C@H](C(=O)NNC(=O)c2ccc(Br)cc2)C(C)C)c1`: the Potency entry is “inactive”.

`CC(C)N(Cc1nnc(-c2ccccc2Br)o1)C(=O)c1cc(Cl)nc2ccccc12`: the Potency result is “inactive”.

`Cn1c2cc(B(O)O)sc2c2cnn(Cc3ccccc3F)c(=O)c21`: the Potency result was “inactive”.

For `CN=C(Nc1cccc(S(=O)(=O)N2CCOCC2)c1)c1ccccc1`, the Potency entry is “inactive”.

Regarding `COc1ccc(NS(=O)(=O)c2ccc3oc(SCC(N)=O)nc3c2)cc1`, the Potency result is “inactive”.

As for `CC/C(=N\NC(=S)NC(C)C)c1ccc(OC(F)F)cc1`, the Potency was 22.4 µM (active).

`Cc1ccc(N2C(=O)N3[C@@H]4c5ccccc5OC[C@@H]4[C@@H](c4ccccc4)[C@@]3(C)C2=O)cc1`: the Potency entry was “inactive”.

Consider `CN(C)C(=O)COC(=O)c1cccc(S(=O)(=O)N2CC3(C)CC2CC(C)(C)C3)c1` (configuration not stated), for which the Potency entry is “inactive”.

In the case of `CC(C)c1ccc(S(=O)(=O)N2CCN(C(C)C(=O)NC3CCCC3)CC2)cc1` (configuration not stated), the Potency result is “inactive”.

As for `Cc1ccc(NC(=O)c2cccc(S(=O)(=O)N3CCCc4ccccc43)c2)nc1`, the Potency entry is “inactive”.

`C=C(C)CNc1cc(S(=O)(=O)N2CCOCC2)ccc1Oc1ccccc1`: the Potency result is “inactive”.

Regarding `COc1ccc(-c2c(-c3cc(OC)cc(OC)c3)n(C)c3ccc(-c4ccn[nH]4)cc23)cc1`, the Potency entry was “inactive”.

As to `CCN1C(=O)[C@@H]2[C@@H](c3ccc(-c4cccc(Cl)c4)cc3)N3CCC[C@@]3(C(=O)OC)[C@@H]2C1=O`, the Potency result is “inactive”.

Consider `COc1ccc(/C=C(\C#N)C(=O)NCCCn2ccnc2)cc1`, for which the Potency result was “inactive”.

With `COc1ccc(Cl)cc1NC(=O)CN(C)C(=O)c1cc2ccccc2cc1OC`, the Potency result is “inactive”.

As to `CCOC(=O)C1CCCN(C(=O)CSc2nnc3nc(C)cc(C)n23)C1` (configuration not stated), the Potency entry is “inactive”.

Turning to `Nc1cc(N)nc(SCC(=O)Nc2cccc(S(=O)(=O)N3CCCCC3)c2)n1`, the Potency result was “inactive”.

`Fc1ccccc1-c1cc2cc3c(cc2cn1)OCO3`: the Potency entry is “inactive”.

In the case of `COc1ccc(S(=O)(=O)N(C)C[C@H]2Oc3c(NC(=O)Nc4ccc5c(c4)OCO5)cccc3C(=O)N([C@H](C)CO)C[C@@H]2C)cc1`, the Potency entry is “inactive”.

Consider `COc1ccccc1N1CC(C(=O)Nc2nnc(SCC(=O)NC(C)C)s2)CC1=O` (configuration not stated), for which the Potency entry was “inactive”.
